# The supplement of paper PMC3334620
# The full ranking holds about 33,000 sequences; the median of “E-score (-0.5 to 0.5)” is about -0.036, and the highest 2% start at about 0.37. The full list was thinned out, with the highest values kept by preference.
# Molecular target: T1, Yer064c (UniProt P40041)
# T1 sequence: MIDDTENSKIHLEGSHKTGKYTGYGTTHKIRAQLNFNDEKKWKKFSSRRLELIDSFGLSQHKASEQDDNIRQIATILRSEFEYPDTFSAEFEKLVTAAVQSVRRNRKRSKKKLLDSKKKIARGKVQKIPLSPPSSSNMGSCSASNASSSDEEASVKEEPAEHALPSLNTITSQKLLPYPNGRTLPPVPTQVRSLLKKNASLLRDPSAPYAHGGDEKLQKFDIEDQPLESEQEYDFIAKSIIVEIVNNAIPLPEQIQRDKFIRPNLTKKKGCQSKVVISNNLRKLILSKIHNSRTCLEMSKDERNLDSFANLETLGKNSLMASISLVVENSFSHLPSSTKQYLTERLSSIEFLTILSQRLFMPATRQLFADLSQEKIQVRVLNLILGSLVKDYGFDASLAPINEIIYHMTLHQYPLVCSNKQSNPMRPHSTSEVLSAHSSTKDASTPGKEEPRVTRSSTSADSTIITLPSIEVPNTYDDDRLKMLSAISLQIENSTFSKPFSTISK
# Assay: PBM E-score (8-mer binding enrichment) (E-score (-0.5 to 0.5)); higher = stronger / more preferred TF binding
# Settings: protein concentration: 200 nM; construct: GST-full length
# Outline: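 Universal all-10-mer Agilent arrays, double-stranded by primer extension on fresh or once-stripped slides, were probed with about 100-200 nM GST-tagged yeast transcription factors made by PURExpress. Fluorescent anti-GST detected bound protein, and masliner normalised the scans. E-scores from the Universal PBM Analysis Suite were given to each ungapped eight-base word pooled with its reverse complement.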
row,Sequence,PBM E-score
1,GAGTCGGC,0.412
2,AAATGATA,0.104
3,GCCCCCAC,-0.265
4,GCGTCAGA,-0.116
5,GGGACTAA,0.323
6,AGTTAGTA,0.196
7,GCCCCGGA,-0.22
8,AGGGGGGA,-0.362
9,ATCGAGTA,0.138
10,CACTCAAA,0.107
11,AGTCGATA,0.179
12,GGCAATCA,0.283
13,ATGGCGGG,-0.0628
14,ACTGACCA,-0.0902
15,CTAAGGTA,0.105
16,ATGGCTCG,0.237
17,AAATGAAG,0.0192
18,AAAGCTTA,-0.0514
19,CAAGACTG,0.175
20,GTCTTGTA,0.0119
21,AACGCTCA,-0.103
22,AATCAACT,0.314
23,CGCGAGTA,0.0526
24,CATTCACC,-0.166
25,GAAGATCC,-0.181

row,Sequence,PBM E-score
1,GACGGTAA,-0.284
2,CAGTAGTA,0.111
3,CGACTCAC,0.468
4,GATTGGCC,-0.0787
5,ATTAATTG,0.238
6,CATTAGTC,0.421
7,ACTAAGTC,0.376
8,CTGACCAG,-0.0138
9,GGAATTCA,-0.0346
10,AATTAGTG,0.0657
11,CGAGAATC,0.117
12,GAGACGAA,-0.0519
13,CTTGACTA,0.435
14,CCACTCCA,-0.0978
15,CGGTAGTA,0.0891
16,AGTCACCA,0.469
17,GCGCGGAC,0.0396
18,CGGTTCAG,-0.212
19,GATCATTA,0.128
20,CTCCACCC,-0.099
21,GGTTTCTA,-0.133
22,TGCGTAAA,0.026
23,CCTCAGCA,-0.202
24,GCGGCGAA,-0.17
25,AATATGGA,-0.0374

row,Sequence,PBM E-score
1,GATTCATA,0.381
2,ATTTTGCG,0.00719
3,AGATAGTG,0.0368
4,CATCTGTA,-0.0129
5,ACCCATAT,0.216
6,CCGTACGA,-0.0292
7,GATTCAAC,0.385
8,AAGATGAC,0.312
9,CGTAGTCC,0.262
10,ATCAATCG,0.193
11,CACTCTCA,-0.0477
12,CATTACCC,0.0868
13,ATAAGTCC,0.161
14,GGATCGTA,-0.118
15,ATTAGTCA,0.484
16,TATCATAA,0.0309
17,AATCACGT,0.382
18,AAATGACG,0.0769
19,ATTCACTC,0.0742
20,ATGGTTAA,0.391
21,AAGTCATA,0.46
22,GCTTGTAC,-0.18
23,CAAACAGA,0.0255
24,GAGTCACA,0.493
25,CGGCCGGC,-0.134

row,Sequence,PBM E-score
1,TACTCATA,0.343
2,AAATGATC,0.121
3,GACTAATC,0.439
4,CCGTAGTC,0.394
5,AGTCGTCC,0.364
6,GTAGAGCA,-0.0431
7,CTCTAGGA,0.0144
8,CTGAATCA,0.455
9,GACTCAAA,0.48
10,GCAATGCC,-0.31
11,ACCGAGTA,-0.0874
12,ACTTTCTG,0.208
13,ACTTAACG,0.0504
14,ATTTGAGG,-0.0184
15,CGTCGAGA,0.0495
16,ACCTGGAG,0.0449
17,AGGATTCA,0.24
18,CCGCCGCA,-0.299
19,AATCGCTC,0.211
20,GTAGTCCA,0.262
21,CATGATCC,0.0741
22,AGAAGACC,-0.209
23,GGTAATGA,0.189
24,CAATGCAC,0.0625
25,CAGGATAA,-0.208

row,Sequence,PBM E-score
1,CGTCAGCA,-0.0315
2,AGGACTCG,0.306
3,AGATTCAA,0.314
4,CACTCATC,0.258
5,AACGGGAT,-0.185
6,AACTAAGC,0.0808
7,GGGGAGAC,-0.0271
8,ACGCCACT,-0.186
9,GCGAATCA,0.414
10,CGAGGCTA,-0.0432
11,CGTCACTC,-0.0803
12,ACAGTCGT,0.198
13,CTCTTGCA,0.00318
14,TCGACCCA,0.0521
15,GGGACTGA,0.119
16,AGTCAAAT,0.412
17,CCGTCTCA,0.0264
18,ATTGGTCA,0.0959
19,GCGCGACA,-0.0346
20,GACTCCTC,0.419
21,AACGACTT,0.177
22,AGAATCAA,0.243
23,AACTCCAC,-0.115
24,TAGGCGAA,-0.0147
25,CGAGAGTA,0.0908

row,Sequence,PBM E-score
1,CTACTAAG,0.0152
2,AGGTCACG,-0.143
3,AATTATGA,0.248
4,AAAAACCC,-0.204
5,AAATGAGT,0.427
6,ACACTCAT,0.25
7,GATCACGA,0.0675
8,GAAGACTA,0.444
9,CCCTACGA,0.0187
10,AACTTCCG,0.0922
11,CGGCGAGC,-0.108
12,CTTGGGAA,0.0531
13,AAGCAGCA,-0.264
14,ATGACGTA,0.0562
15,GGACTCGA,0.118
16,GGACTCCC,0.214
17,TAGAGTAA,0.0416
18,TAATCCGA,0.205
19,ACGACTAC,0.415
20,TCTGGACA,-0.266
21,GCTAATCA,0.372
22,AACAACCA,0.13
23,TACAGTAA,0.128
24,TGGCTAAA,0.306
25,GGACTAAC,0.367

row,Sequence,PBM E-score
1,CGAATCCC,-0.125
2,ACAATCAC,0.351
3,ATGGAGTA,0.182
4,ACGACTAA,0.438
5,TGTCATAA,0.0821
6,CATTCACG,0.0972
7,CTTAATCA,0.45
8,CAGACTAC,0.215
9,CAGGAGTC,0.394
10,CGTCGTGC,-0.106
11,ACATCGGA,0.0356
12,AACCGCTA,-0.169
13,TTAGTGAA,0.178
14,ACTCACAT,0.35
15,CAAGTCAA,0.196
16,GAGACTCA,0.467
17,TGGCGCAA,-0.15
18,GAGAGTCC,0.256
19,GGCCTACA,-0.0963
20,GTGCACCA,-0.178
21,ATTTAGTG,0.127
22,AGAGCTGA,0.0408
23,ACGACTCG,0.394
24,GACTAAGA,0.444
25,CGAGACTC,0.369

row,Sequence,PBM E-score
1,AATCATGT,0.453
2,AATGGGCT,-0.041
3,AAGAGTTG,0.0206
4,GCGATAAC,-0.135
5,CGTCGTGA,0.0738
6,AACGACTC,0.427
7,GATCACGC,0.18
8,AACGACTG,0.133
9,AGTTAGCC,0.127
10,ACACTCGC,0.111
11,CAGTCACG,0.413
12,ATATCCAC,-0.0172
13,GGTAGTAA,0.0578
14,AGTCATTC,0.482
15,AGTCGTAG,0.406
16,AATCAGTG,0.239
17,GGGTCAGA,0.00219
18,AAGTTTCT,0.0369
19,CCTGGCAC,-0.304
20,GATAGTAA,0.149
21,TCGTCACA,-0.0543
22,AGTGATTC,0.405
23,AAAAGCCG,-0.213
24,CCGGCATC,-0.251
25,AAAACTAA,0.134

row,Sequence,PBM E-score
1,AAGGACGA,-0.0247
2,CACCAACC,-0.0246
3,CCACTAAA,-0.0544
4,ATATGCAG,0.196
5,TGTCGTAA,-0.0131
6,ACGTGACT,0.468
7,GGGAGACC,-0.259
8,ATTAATCC,0.256
9,ACGATACT,-0.155
10,CTGGAGTA,0.0648
11,AGTCATAC,0.486
12,GTGATTGA,0.401
13,AGTGACTC,0.486
14,CCAGCACC,-0.231
15,CTGACTTC,0.392
16,CTTCCGCC,-0.183
17,CCTTTCTA,-0.251
18,CGGTCATA,-0.0954
19,GCTGTAGA,-0.0534
